Experimental findings from PubChem BioAssay (NCI) are described below.

The panel holds about 83,000 compounds, 20% with a hit somewhere; the sample as a whole holds those more often.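 48-hour exposure, single concentration, 96-well plates; percent growth endpoint where 0 means no net growth. Active: below 10.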 Values without a mark were called inactive. The source made the active and inactive calls.

Among the test systems are DU-145 prostate; K-562 leukemia; MALME-3M melanoma; MDA-MB-231 breast; RXF 393 renal; SF-268 CNS; SF-295 CNS; SF-539 CNS; UACC-257 melanoma; M14 melanoma.
Common to all, as to assay: NCI-60 one-dose screen, 48 h (100 = growth as untreated, 0 = no growth, -100 = all killed)
What all share (details): 10 µM unless noted

`CCC(C)/C(=C\C#N)NCCCN/C(=C/C#N)C(C)CC` (stereo not given): the growth in the experiment with DU-145 prostate was 122%; with K-562 leukemia, 98.8%; in the experiment with MALME-3M melanoma, 108%; in the experiment on MDA-MB-231 breast, 103%; in the experiment with RXF 393 renal, 115%; with SF-268 CNS it was 113%. Further, the growth with SF-295 CNS is 105%; in the experiment with SF-539 CNS, 97.1%; with UACC-257 melanoma, 106%; in the experiment with M14 melanoma, 96.1%.

Regarding `C=C1C(=O)O[C@H]2[C@H]1CC/C(Cn1cc(CNC(=O)c3cc4ccccc4[nH]3)nn1)=C\CC[C@@]1(C)O[C@@H]21`, the growth was 52.2% in the experiment with DU-145 prostate; 2.12% (active) in the experiment with K-562 leukemia; 0.0965% (active) in the experiment with MALME-3M melanoma; 60.9% in the experiment with MDA-MB-231 breast; 24.5% in the experiment on RXF 393 renal; 68.5% in the experiment on SF-268 CNS. The growth in the experiment on SF-295 CNS is 110%; in the experiment on SF-539 CNS, 6.92% (active); in the experiment with UACC-257 melanoma, 61.7%; in the experiment with M14 melanoma, 57.8%.

`COc1ccc(-c2nc(/C=N/Nc3cc(C)nc4ccc(Br)cc34)c(C)o2)cc1`: the growth was -90.2% (active) with DU-145 prostate; -49.1% (active) in the experiment with K-562 leukemia; -84.6% (active) with MALME-3M melanoma; -89.2% (active) with MDA-MB-231 breast; -90.9% (active) with RXF 393 renal; -72.9% (active) in the experiment with SF-268 CNS. The growth in the experiment with SF-295 CNS is -90.4% (active); in the experiment on SF-539 CNS, -96.1% (active); with UACC-257 melanoma it was 108%; in the experiment on M14 melanoma, 1.07% (active).

Turning to `CCOC(=O)c1cn2c3c(cc(C)cc3c1=O)C(=O)/C(=C/c1ccccc1)C2`, the growth was 106% in the experiment on DU-145 prostate; 79.7% with K-562 leukemia; 112% in the experiment on MALME-3M melanoma; 87.2% with MDA-MB-231 breast; 74.6% with RXF 393 renal; 95.7% with SF-268 CNS. Moreover, the growth in the experiment with SF-295 CNS is 92.6%; in the experiment on SF-539 CNS, 87.8%; with UACC-257 melanoma, 78.4%; with M14 melanoma, 101%.

`CCCCCCCCCCCC(=O)NCCC[N+](C)(C)CC(=O)[O-]`: the growth with DU-145 prostate is 101%; in the experiment with K-562 leukemia it was 83.3%; with MALME-3M melanoma, 108%; in the experiment with MDA-MB-231 breast it was 90.5%; with RXF 393 renal it was 77.2%; in the experiment on SF-268 CNS it was 85.5%. Also, the growth with SF-295 CNS was 101%; in the experiment on SF-539 CNS it was 94.3%; with UACC-257 melanoma, 98.3%; with M14 melanoma, 98.6%.

For the compound `COc1cc(-c2nc(-c3nc4ccc(Cl)cc4[nH]3)cc3c2[nH]c2ccccc23)cc(OC)c1OC`, the growth in the experiment with DU-145 prostate is 86.8%; in the experiment on K-562 leukemia, 54.1%; in the experiment on MALME-3M melanoma it was 92.7%; in the experiment with MDA-MB-231 breast, 4.62% (active); in the experiment with RXF 393 renal, 63.5%; with SF-268 CNS it was 68%. For the same compound, the growth is 61.3% with SF-295 CNS, 67.3% with SF-539 CNS, 100% with UACC-257 melanoma and 71.7% in the experiment with M14 melanoma.

Consider `O=c1ccn(C2CC(O)C(O)C(CO)O2)c(=O)[nH]1` (stereo not given), for which the growth with DU-145 prostate is 121%; with K-562 leukemia it was 109%; in the experiment with MALME-3M melanoma, 112%; in the experiment with MDA-MB-231 breast it was 116%; in the experiment with RXF 393 renal, 245%; with SF-268 CNS, 122%. Further, the growth is 112% in the experiment with SF-295 CNS, 107% in the experiment on SF-539 CNS, 112% with UACC-257 melanoma and 105% in the experiment on M14 melanoma.

With `COc1ccc(S(=O)(=O)n2ccc(-c3ccc4c(c3)CCC(C)(C)O4)n2)cc1OC`, the growth is 82.6% with DU-145 prostate; 53% in the experiment on K-562 leukemia; 114% in the experiment on MALME-3M melanoma; 82.5% in the experiment with MDA-MB-231 breast; 75.1% in the experiment on RXF 393 renal; 85.3% with SF-268 CNS. Further, the growth was 63% with SF-295 CNS, 97.1% in the experiment on SF-539 CNS, 57.1% with UACC-257 melanoma and 81.9% with M14 melanoma.

Turning to `CCOC(=O)c1cc(C(=O)c2cc(OC)c(OC)c(OC)c2)n2c1ccc1ccccc12`, the growth in the experiment with DU-145 prostate was 22.1%; with K-562 leukemia, 12.3%; in the experiment on MALME-3M melanoma, 19.9%; with MDA-MB-231 breast it was 49.8%; in the experiment on RXF 393 renal it was -9.46% (active); with SF-268 CNS, 49.6%. For the same compound, the growth in the experiment on SF-295 CNS is 22.4%; in the experiment on SF-539 CNS, -13.4% (active); in the experiment with UACC-257 melanoma, 63.6%; with M14 melanoma, 10.7%.

Take `O=[N+]([O-])c1ccc(C(c2ccccc2)c2ccccc2)cc1`: the growth in the experiment on DU-145 prostate was 105%; with K-562 leukemia, 91.9%; with MALME-3M melanoma it was 107%; with MDA-MB-231 breast it was 86.3%; in the experiment on RXF 393 renal, 100%; in the experiment on SF-268 CNS, 98.7%. Also, the growth in the experiment on SF-295 CNS is 88.7%; in the experiment on SF-539 CNS, 104%; in the experiment on UACC-257 melanoma, 96.9%; with M14 melanoma, 105%.

Turning to `CCO/C=N/C1=C(C#N)C(c2ccc(Cl)cc2)c2c(c3ccc(C)cc3[nH]c2=O)O1` (stereo not given), the growth with DU-145 prostate is 103%; in the experiment with K-562 leukemia, 88.1%; in the experiment with MALME-3M melanoma it was 81.8%; with MDA-MB-231 breast, 59.6%; with RXF 393 renal, 73.9%; with SF-268 CNS it was 90.7%. In addition, the growth is 89.6% in the experiment with SF-295 CNS, 75.9% in the experiment with SF-539 CNS, 97.2% in the experiment with UACC-257 melanoma and 87.1% with M14 melanoma.

`Cc1ccc(S(=O)(=O)C2=C3C(=C(c4ccccc4)c4ccccc43)CN(S(=O)(=O)c3ccc(C)cc3)C2)cc1`: the growth with DU-145 prostate is 68.2%; in the experiment on K-562 leukemia, 18%; in the experiment with MALME-3M melanoma, 72%; with MDA-MB-231 breast, 48.8%; in the experiment on RXF 393 renal, 47.1%; in the experiment on SF-268 CNS, 45.3%. Further, the growth in the experiment on SF-295 CNS is 68.3%; with SF-539 CNS, 74.1%; in the experiment with UACC-257 melanoma, 91%; in the experiment with M14 melanoma it was 70.7%.

Take `COc1ccc(/C=C2\Oc3cc(OCCCN4CCCC4)ccc3C2=O)cc1`: the growth in the experiment on DU-145 prostate was 95.4%; with K-562 leukemia, -25% (active); with MALME-3M melanoma, 108%; in the experiment with MDA-MB-231 breast, 93.8%; with RXF 393 renal it was 78.9%; with SF-268 CNS, 88.9%. Also, the growth in the experiment with SF-295 CNS is 98.7%; in the experiment with SF-539 CNS, 79.7%; with UACC-257 melanoma, 101%; in the experiment with M14 melanoma it was 84.4%.

For `COC(OC)c1ccccc1`, the growth was 110% in the experiment with DU-145 prostate; 108% in the experiment with K-562 leukemia; 99.7% in the experiment on MALME-3M melanoma; 97% in the experiment with MDA-MB-231 breast; 101% in the experiment on RXF 393 renal; 104% in the experiment with SF-268 CNS. In addition, the growth is 112% in the experiment on SF-295 CNS, 102% with SF-539 CNS, 92.2% with UACC-257 melanoma and 101% with M14 melanoma.

With `COc1cccc(CC(C)=C(c2ccc(OCCN(C)C)cc2)c2ccc(OCCN(C)C)cc2)c1`, the growth in the experiment with DU-145 prostate was 22.1%; with K-562 leukemia, -61.4% (active); in the experiment on MALME-3M melanoma it was -93% (active); in the experiment with MDA-MB-231 breast it was -75.4% (active); in the experiment with RXF 393 renal, -62.6% (active); in the experiment on SF-268 CNS it was -32.9% (active). The growth in the experiment on SF-295 CNS was 22.8%; in the experiment with SF-539 CNS, -93.1% (active); with UACC-257 melanoma it was -74.5% (active); with M14 melanoma, -80.5% (active).

Turning to `COc1ccc(Nc2nc(N)nc3c2CCN(Cc2ccc(OC)cc2OC)C3=O)cc1`, the growth is 88.6% in the experiment with DU-145 prostate; 72.7% in the experiment on K-562 leukemia; 80.8% with MALME-3M melanoma; 84.7% in the experiment with MDA-MB-231 breast; 81.6% with RXF 393 renal; 87.3% in the experiment on SF-268 CNS. The growth was 57.1% in the experiment with SF-295 CNS, 63.5% in the experiment with SF-539 CNS, 88.3% in the experiment with UACC-257 melanoma and 64.6% in the experiment with M14 melanoma.

On to `COc1ccc(Nc2ncccc2C(=O)NCc2cn(Cc3cccc(Oc4ccccc4)c3)nn2)cc1`, for which the growth in the experiment on DU-145 prostate is 46.1%; in the experiment on K-562 leukemia, 33.6%; with MALME-3M melanoma, 41.4%; in the experiment on MDA-MB-231 breast it was 52%; with RXF 393 renal, 46%; in the experiment on SF-268 CNS, 50%. Moreover, the growth in the experiment with SF-295 CNS is 33.7%; in the experiment with SF-539 CNS, 33.6%; with UACC-257 melanoma, 88.8%; in the experiment on M14 melanoma, 38.7%.

As for `C=C1CCC[C@]2(C)CCC[C@H](C)[C@@H](OC(C)=O)[C@@H]3OC(=O)C(=C)[C@@H]3C[C@H]1O2`, the growth in the experiment with DU-145 prostate was 85.5%; with K-562 leukemia, 61.7%; in the experiment on MALME-3M melanoma it was 97.9%; in the experiment with MDA-MB-231 breast, 70.7%; in the experiment with RXF 393 renal, 70.1%; in the experiment on SF-268 CNS, 88.7%. The growth with SF-295 CNS is 80.2%; in the experiment with SF-539 CNS, 88.2%; with UACC-257 melanoma it was 74.3%; in the experiment on M14 melanoma it was 83.2%.

With `CC(C)(C)n1cc(-c2ccnc(NCCCNS(=O)(=O)c3ccccc3)c2)c(-c2cccc(O)c2)n1`, the growth was 55.1% with DU-145 prostate; 4.86% (active) in the experiment on K-562 leukemia; 44% in the experiment with MALME-3M melanoma; 38.6% with MDA-MB-231 breast; 52.8% in the experiment on RXF 393 renal; 50.8% with SF-268 CNS. Further, the growth with SF-295 CNS was 35.1%; with SF-539 CNS, 38.3%; in the experiment with UACC-257 melanoma, 47.2%; in the experiment with M14 melanoma, 34.1%.

Turning to `N=c1ccc2nc3ccc(N)cc3sc-2c1`, the growth in the experiment on DU-145 prostate was 89.4%; in the experiment on K-562 leukemia, 26.6%; in the experiment with MALME-3M melanoma, 31.8%; with MDA-MB-231 breast, 17%; in the experiment on RXF 393 renal, 73.5%; in the experiment on SF-268 CNS, 39.7%. Also, the growth in the experiment on SF-295 CNS was 35.5%; in the experiment with SF-539 CNS, 2.29% (active); in the experiment with UACC-257 melanoma it was 2.21% (active); in the experiment on M14 melanoma, 13.8%.
